Whole data set: some 59,000 sequences, median the read-out near -0.00055, cut for the lowest 2% near -2. The sample as a whole holds a higher share of the lowest values than the screen did.

The test is described as follows: Identification of proteins required for the processing of the EWS-FLI1 nascent transcript.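 Also: robust z of luciferase light less the median z of siRNAs with the same seed.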 As to conditions: TC32 Ewing sarcoma NR0B1-luc vs CMV-luc (EWS-FLI1 target promoter against control promoter), 48 h; screened at 20 nM (by protocol). The method, boiled down: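 Parallel TC32-NR0B1-luc and TC32-CMV-luc reverse transfections with 20 nM siRNA in RPMI-1640/10% FBS, luciferase measured 48 h later. Seed-adjusted z-scores from normalized, z-score-MAD transformed data; AllStars negative and siGL4 controls on each plate.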
For UGAUAUAGCCUCCAUAUGC against INVS, the seed-corrected z-score was -0.175. Sequence UUCUAAUCUAGUGAUUAGC against LDB2 had a seed-corrected z-score of 0.172. As to UAAACUGAAACGGAAAUGC against PTCHD3P1, the seed-corrected z-score is -0.411.

Sequence UUGAGUUUGUCACAGUUUC against SH3BP2 yielded a seed-corrected z-score of 0.349.

With UUUCAGCUUAGGAAAGGCA against KRTDAP, the seed-corrected z-score is -4.29. The same measure for AGAUCUAUUGUGAACAGCC against FLT3: -0.0495.

UAGGUAAAUAGCCUCGUGC against CEACAM19 showed a seed-corrected z-score of 0.0325. The figure for UUGCAUUUUCAGGUACUUG against RDH5 is -0.555.

Regarding UUUGUAAGCUCUGUCAUCC against FAM13B, the seed-corrected z-score was -0.0737. The same measure for ACCUGUCAAAGAGCAAAGC against AMD1P3: 0.646; for UCUGAGUUUUGAGCUGUCC against MST1R: -0.112; for UGUCUAAUGACAAUGCUGU against UBR5: -0.38.

On to UACUGCUAGAUUGAGAUCC against KDM5D, for which the seed-corrected z-score was -2.31. For UAUCUUGCAUAAGUCUUGU against XRCC6BP1, the seed-corrected z-score turned out to be 1.28. Turning to UACUCUUUUCCACGAAUCC against CCDC141, the seed-corrected z-score was -0.626. The same measure for UUCAAUACCAAAGAUAUUG against BTF3P16: -2.14; for UGAGGUCCCAGAUUCUCAG against FBXW4: 0.248. The same measure for UCUUCGUCAUCGUUCAUUC against ZC3H4: -2.37; for AUAGACAUCUGAUCCGUUC against PGK1: -0.0528. The same measure for UCUGCGACAUUCCUCAUAG against XPO1: -0.546. In the case of AUCCAGAUUAGUUUCCCUC against VIM, the seed-corrected z-score is -2.52. The same measure for UCAAUCUCAACGGUCACCG against NLRP1: 1.3; for UUUGAUUGAGGCAUAUGCG against REEP6: 1.08. The same measure for UCAGGUUCAGCAGGAAGUG against ADAMTS10: -0.537.

For the sequence UUAAUGGUGACCUUGACCU against C19orf47, the seed-corrected z-score is -0.413. The figure for AACUGAGUUGUAGAGCUGC against IL12RB1 is -0.226; for AAUUCUUUUUGUCUGGAUC against PRSS35 it is 0.405; for UAAAUCUGCUCUCCUUUCC against LY86 it is 0.785. The figure for UUCUCUUCAACAAGUGACA against C6orf201 is -2.08.

In the case of UCUCUGUCCUCAAAAGUGG against CLCN4, the seed-corrected z-score was -0.277. The same measure for UACGUGAGCUUGUACAGCC against MTTP: -0.0803; for UCGAGUGUGAUGUCUCUUC against AGO3: 0.413; for UUGUGCACCACGAGAGUAG against RAB40AL: -2.28.

Turning to UUCUGGAGCAGUUCGACAG against CNPPD1, the seed-corrected z-score is 0.781.

Regarding UUCUCAAUCAGCACGGCCC against GPX2, the seed-corrected z-score was -0.162.

As to UCAUGUACACUGCUAAUUC against SLC30A10, the seed-corrected z-score came out at 0.696. The same measure for AUACUGUUCACCGAGAAGG against TSPEAR: -3.82; for UAUGUUGGUGCUCAUACUC against MED11: 0.678; for UUAAACUCAGGCUUUGGUC against HABP4: -1.03.

As to UACUGAUUCACAAUGACCU against RNF208, the seed-corrected z-score was -0.361. The same measure for UAACUUGAUAACAGGUGCC against OR10T2: -5.77. The figure for AAAAACAACAGAAGCAUGC against TSPAN8 is 0.399. The figure for UGUUGUUCAACAAAACCGC against KRT28 is 0.472; for AUAGGCAUAUGGUUAGGCC against SS18 it is -2.03.

In the case of ACAGCGUACAGCAAACACG against TMEM54, the seed-corrected z-score was -12. The figure for UUCCUCUUCACCACGGUGU against CNNM3 is -0.123; for UGAGAGUUCAUAGCGUAUC against RCE1 it is -0.494. Consider AAAGUAUAAUGGAUGUAUC against GNAI1, for which the seed-corrected z-score is -0.47. The figure for AUAGGUACCAGGUAUGAGC against FOXM1 is 0.087; for UUUGUUGGGAUGUUGGGUG against SPATA12 it is -2.1.

As for UGCUGAAUGAGGUACGUGC against ZNF550, the seed-corrected z-score is -0.438. The figure for UAUCCAUUUUCCUCUAUCC against FGF10 is -0.261; for UAUGGUUAGAAGAUAUCCC against IDS it is 1.1; for AAAAGCUCACGGAGAAUCC against LINC01433 it is 1.28.

Consider AACUGUCAAUGGUUGAAGC against FCGR2A, for which the seed-corrected z-score was -0.901. The figure for AGUUUCUCAAUGUCUGGGC against PAGR1 is -3.83. The same measure for UUCGAGAAAAGCAGAAUCC against PRORSD1P: -0.604; for ACAUCAACCACUACAGUGC against PCDHB7: -0.314.

On to UUAACUUUCUCGAUAGAAC against SLC45A2, for which the seed-corrected z-score stood at 0.853. The same measure for UUGACGUGCAUGAAGGACC against DUSP3: -0.254. UUCAGUACCAGGCUGGGUG against COMT had a seed-corrected z-score of 0.499. The same measure for UUCUUGAUGAUCUUUAGCU against LONP1: 0.0484; for UGGUCUAUAGUAUUCAUGC against YTHDF2: -0.0088.

Regarding UGAUUAUUAGGUACUACCC against RCN2, the seed-corrected z-score is -2.4. The same measure for UUCAAUCAGAUCGAAGAGC against CLK2: 0.0394; for AAAGAAGUAGAGGUAGGAC against OR6T1: 0.724; for UUAACUGCACCAUCAGUGU against S100A8: -3.04. The same measure for UCAGCAUCAACAUAAUGCG against TAS2R40: -1.07. The same measure for UGACGAAUCCCUGCUAUAG against TDRD5: -0.0697. As to AAUUAGAUUACCUAAACAC against CDKL2, the seed-corrected z-score worked out at 0.926. Take UAAAGGGAAAUUUCCACCA against CDH16: the seed-corrected z-score was determined as 0.815. As for UUUGGUGAUUUCAUAAUCC against PCDH18, the seed-corrected z-score is -0.027.

For the sequence AUCUGGAUCGCUCAGCUCC against TMEM235, the seed-corrected z-score is 0.0464. The figure for UAGCUUCUCACAGACUUUC against KCTD8 is -2.45; for UUUCCUCUAGGAAGCAUCU against TRIM17 it is 0.172; for AUAGGCAGCAGUGCACUCG against 5-Sep it is -1.81. In turn, UAUAGUUAAAUCCAUCAUC against CALU gave a seed-corrected z-score of 0.272. The figure for UAGUAAGAAGAGUCAAUGC against PGA5 is -0.472; for AAUUGUUCACUGACCAGGC against WNT8A it is -0.645; for AAAUAAUCCUGUCUACUCC against BOD1 it is 0.629.

Take UUGUAUUCAUCCUUGAAGC against CCDC89: the seed-corrected z-score was -2.42. The same measure for UGAGGACAUCGAAGAGGCC against HTR6: 1.21. The same measure for UAAUGUAGAACAUUUUGAC against LECT2: 0.659; for UAUGCUUGCAGUCCACUGG against DYNLT3: 1.02; for UUACUGGGAAUAGCACUGC against ITGA5: 0.318.

In the case of UACUCUAUCCGCUGUGCCC against RCC2, the seed-corrected z-score was -0.853.

As to UAGUUGUCGGUAUCUGUCC against CSPP1, the seed-corrected z-score is -2.38.

The sequence AUCGUGAAGAGAUACUCCG against MAPKBP1 had a seed-corrected z-score of 0.318. The same measure for UCAGCACACUGUCAGGUAC against USB1: 0.878; for UCACGGUGCACAAAGUUCU against ZAP70: -0.0104; for UCUCUGUAUGUGACUGUGA against SNRPD3: -2.85. The figure for UUGAAGUUCAUUAGUCUCC against AK5 is -0.322; for UGUGGAUUUUGGAUGCAGC against XKR5 it is -0.21.

Turning to AAUGUGGUUGAGCUGAUCC against MAPK3, the seed-corrected z-score was -2.13. For the sequence UUGGACAAAAGAUAAGAGC against SNRNP40, the seed-corrected z-score was -0.258.

UUACCAGAUAGGAUGAUCA against OR5P2 returned a seed-corrected z-score of 0.365. For the sequence UUUGAGGCCGUUGAGGGUG against ELAVL3, the seed-corrected z-score was -0.487. The figure for UGGGAUUCAAGAUCUCCUC against NGEF is -3.75. The figure for UUAAUGUAUGGGUUGACUC against PLS1 is -0.413; for UCCAGUUCUCCGGUGAUCU against SYNE3 it is 0.481. The same measure for UUUGCAUUCAUAAAGAAUU against ING3: -0.246. UCACGUACAAGAGCACUCG against GRHL2 returned a seed-corrected z-score of 0.132. The figure for UUCAGUUGAAUUCCAAAGG against ARHGAP28 is 0.997.

For AAGGUGAUAAGUACAGUCA against LINC00977, the seed-corrected z-score is 0.26. The figure for AUGAUGCUAGGGUCGGUGC against E2F2 is -0.689; for UCUAGUACUACAUUGGCUU against FLJ32255 it is -1.66.

For CAUGGUCUCAGUCAGCAUG against CBY3, the seed-corrected z-score is -2.21. The figure for UAUUCAGCAUUCUCUAUCU against DDAH2 is -0.379; for UCCCUGACAACUCCAGGGU against CLDN9 it is 0.379; for UAGUAAAUGAACGAAGGCG against MAD2L1 it is 0.0839. The same measure for UUAGAUACGACAUAAGCAG against PGAP1: 0.122; for UUUCUUCAAGGCAGUUUGC against SRGN: -1.36.

Take UGAUGGUUGAAAUACUGGU against CITED2: the seed-corrected z-score is -2.05. As for UGAACAGUCGCCGCUCUCU against ZNF418, the seed-corrected z-score was found to be 0.482. The same measure for UGUCGUUUUUGUAUCCUUG against CAGE1: -1.32; for UCUUCGUUGACCACACCAC against KCNIP1: 0.284; for UAGAAUGUCAGUUGGUUCC against MID1IP1: 0.366. The figure for UACAGAUAAACGAUGAUGC against TMEM104 is -0.0479.

With AGUUGUCCAACCAAUAGUC against EDRF1, the seed-corrected z-score is -3.95. The same measure for UACAUUGAAGCCUAUGGUU against ARF5: 0.767.

The sequence UUUUAUUUUCACAGUAGCA against LOC441239 displayed a seed-corrected z-score of 0.865. The figure for UGACUGUAAACAGAGGCGG against SSR4 is -0.396; for UUUCGUUGGACUUACUUGG against SPP1 it is -0.831; for UCAGGGCAAAGUGGGAUGA against OXER1 it is -2.06. With UUCAGGUGGACGAACAGCG against ADAMTS8, the seed-corrected z-score was -0.634. The same measure for UCCGAUAGAGGUUAGACCG against PPT2: -0.518; for UCUUCUUUAUGUACCACCG against CDC37L1: 0.00159. The figure for UUGUAAGCUGGAUCGAUCC against ACACB is 0.0997; for UGGGUAUUUGAUCUUGUCG against LZTR1 it is -1.37; for UGAGUGUAGAGCAGCCACU against NEU2 it is -2.8. The same measure for UUGGUGGUGAACAUAGGGA against TAL1: -0.201. In the case of UGGUAGUACACCUUGCAGC against C1orf111, the seed-corrected z-score was -2.08.

UUGCCGUAUAGGUAGUUUG against NPTX2 displayed a seed-corrected z-score of -0.552.

Values taken from PubChem BioAssay AID1159506 (National Center for Advancing Translational Sciences (NCATS), 2015).
